Rows were chosen to be rich in hits. Some 28% of all compounds tested hit in one or more screens of this group.
CYP2C19 inhib = human CYP2C19 inhibition | 96,000 tested, 21% active | P33261 | CYP2C19 Supersomes, luciferin-H EGE luminescence, 30 min | AID 778 | inhibition, % at 5 µM;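 active = CYP2C19 inhibition above a set limit at 5 µM in the primary screen, cut at about 50% in these data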
Mac1 fbg enh = CD11b/CD18-fibrinogen binding enhancement | AID 1499 | activation, % at 10 µM | 93,000 tested, 0.07% active | P05107+P11215 | K562 CD11b/CD18 adhesion to fibrinogen, ATPlite luminescence;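 active = 10 µM primary screen giving 50% or more activity, confirmed by 40% or more on retest at that dose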
CYP2C9 inh = blocks human cytochrome P450 2C9; P11712; CYP2C9 Supersomes, luciferin-H conversion, luminescence; inhibition, % at 5 µM; 96,000 tested, 20% active; AID 777;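 active = blocking of liver enzyme CYP2C9 beyond about 50% at 5 µM, limit read from the data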
Target sequence (P11712 whole entry, looked up): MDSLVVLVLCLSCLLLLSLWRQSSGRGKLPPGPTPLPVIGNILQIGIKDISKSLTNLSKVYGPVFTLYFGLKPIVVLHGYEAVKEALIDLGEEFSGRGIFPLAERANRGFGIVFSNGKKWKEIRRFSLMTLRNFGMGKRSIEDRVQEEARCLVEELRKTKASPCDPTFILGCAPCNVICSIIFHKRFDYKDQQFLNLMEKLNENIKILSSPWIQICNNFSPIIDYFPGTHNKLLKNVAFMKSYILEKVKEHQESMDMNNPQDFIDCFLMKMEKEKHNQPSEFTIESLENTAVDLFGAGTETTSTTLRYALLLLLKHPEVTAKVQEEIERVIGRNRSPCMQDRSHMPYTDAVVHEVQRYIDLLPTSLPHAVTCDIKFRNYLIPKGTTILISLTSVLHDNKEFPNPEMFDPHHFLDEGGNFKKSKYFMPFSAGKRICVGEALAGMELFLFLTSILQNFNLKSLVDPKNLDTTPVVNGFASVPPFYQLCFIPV
CYP2C9 activ = CYP2C9 (human) activation | recombinant CYP2C9, luciferin-H conversion, luminescence; hits give high values; factor 1 = untreated enzyme, 0 = blocked | activation factor at 5 µM | 96,000 tested, 1.4% active | AID 1024;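 active = activation factor of 2 or more for CYP2C9 at a 5 µM dose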
CYP2C19 act = activators of human cytochrome P450 2C19 | recombinant CYP2C19, luciferin-H EGE luminescence; hits give high values; 0 = fully inhibited enzyme, 1 = untreated enzyme | activation factor at 5 µM | 96,000 tested, under 10 active | AID 1025;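 active = activation factor of at least 2 at 5 µM in the primary screen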
Mac1 fbg inh = blocks human CD11b/CD18 adhesion to fibrinogen | K562 CD11b/CD18 adhesion to fibrinogen, ATPlite luminescence; Mn2+ added to activate the integrin | inhibition, % at 10 µM | 93,000 tested, 0.54% active;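 active = primary inhibition of 50% or more at 10 µM, then 40% or more on retest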
Hits are given with their value; n = inactive; x = not tested or not shown.

SMILES | CYP2C19 inhib | Mac1 fbg enh | CYP2C9 inh | CYP2C9 activ | CYP2C19 act | Mac1 fbg inh
O=C(COc1ccc(Br)cc1CO)Nc1ccc(F)cc1 | 99 | n | 88 | n | n | n
O=C(NCc1cccc(C(F)(F)F)c1)C1CCN(c2ncccn2)CC1 | n | n | 67 | n | n | n
COc1ccc(C2=Nn3c(nnc3-c3ccco3)SC2)cc1OC | n | x | 57 | n | n | x
CCn1c(SCC(=O)Nc2nnc(C)s2)nc2c(c1=O)SC(C)C2 (stereo not given) | n | n | 62 | n | n | n
COC(=O)c1cccc(S(=O)(=O)N2CCN(c3nc4ccccc4s3)CC2)c1 | n | n | n | n | n | n
c1ccc(-c2csc(Nc3ccc4c(c3)OCCO4)n2)cc1 | n | n | n | n | n | n
CNC(=O)N(C1=NCC(C)S1)c1ccc(F)cc1F (stereo not given) | 61.5 | n | n | n | n | n
CN(C)c1oc(COc2ccccc2F)nc1C#N | 92 | n | n | n | n | n
Cn1nc(-c2ccccc2)c(C(=O)Nc2ccc(Cl)cc2)c1Cl | 63 | x | n | n | n | x
c1cc2ccc3ccc(CN4CCOCC4)c4ccc(c1)c2c34 | 74 | x | n | n | n | x
O=C(N/C(=C/c1ccco1)C(=O)N1CCCCC1)c1cccs1 | n | n | n | n | n | n
O=C(c1c(F)c(F)c(F)c(F)c1F)N1CCN(c2cccc(C(F)(F)F)c2)CC1 | n | n | n | n | n | n
CN(CC(=O)Nc1cccnc1)S(=O)(=O)c1cc(Cl)ccc1Cl | 80.1 | n | n | n | n | n
COc1cccc2cc(C(=O)N3CCN(c4ccccn4)CC3)c(=O)oc12 | n | n | n | n | n | n
CN(C)CC(C)(C)CNC(=O)C1CCN(Cc2ccccc2O)CC1 | n | n | n | n | n | n
COC(=O)Cc1cnc(NC(=O)C2C3CCC(C3)C2C(=O)O)s1 (stereo not given) | n | n | n | n | n | n
COc1ccc(S(=O)(=O)N2CCCCCC2)cc1 | 51 | n | n | n | n | n
O=C(CSc1nc(-c2ccc(F)cc2)cs1)N1CCc2ccccc21 | n | n | n | n | n | n
Cc1cc2cc(CN(Cc3ccc4c(c3)OCO4)C(=O)c3ccco3)c(=O)[nH]c2cc1C | n | n | n | n | n | n
COc1cc(CO)cc(Br)c1OCC(=O)N1CCCCC1 | n | n | n | 2.2 | n | n
CCSc1nc2c(c(=O)[nH]1)C(c1ccccn1)C1=C(CC(C)(C)CC1=O)N2 (stereo not given) | n | x | n | n | n | x
COc1cccc(-n2c(COc3ccc(C)cc3)nnc2SCC(N)=O)c1 | 67 | n | n | n | n | n
COc1ccc(C2(CNC(=O)CCC(=O)O)CCCC2)cc1OC | n | n | n | n | n | n
COc1ccc(NC(=O)c2n[nH]c(=O)c3ccccc23)cc1S(=O)(=O)N1CCCCC1 | x | n | x | x | x | n
CC(C)CCNC(=O)Cn1c(=O)oc2cc(S(=O)(=O)N3CCc4ccccc43)ccc21 | n | n | 83 | n | n | n
SMILES | CYP2C19 inhib | Mac1 fbg enh | CYP2C9 inh | CYP2C9 activ | CYP2C19 act | Mac1 fbg inh
Cc1cccc(-n2ncc(C#N)c2N)c1 | n | n | n | n | n | n
COC(=O)CCN(C(=O)C1C2CC3CC(C2)CC1C3)c1ccccn1 (stereo not given) | n | n | n | n | n | n
CC1CCc2c(C(=O)NCCCN3CCOCC3)csc2C1 (stereo not given) | n | n | n | n | n | n
Cc1ccc(Nc2c(-c3ccc(C)o3)nc3cnccn23)cc1 | 57.3 | n | n | n | n | n
c1ccc(-c2csc(Nc3cccnc3)n2)nc1 | 67 | n | 68 | n | n | n
CC(C)(C)C(=O)Nc1ccnc(-c2cccnc2)n1 | 83.2 | x | 59.2 | n | n | x
CC(C)C(OC(=O)c1ccco1)C(=O)NC1CCCCC1 (stereo not given) | 80 | n | n | n | n | n
COc1cc(/C=C2/C(=N)N3C=CSC3=NC2=O)ccc1OCCCOc1ccccc1C | n | n | 76 | n | n | n
Cn1c(SCC(=O)NCc2ccc3c(c2)OCO3)nc2scc(-c3cccs3)c2c1=O | n | n | 80 | n | n | n
COC(=O)c1c[nH]n2c(=O)c(Cc3ccc(F)cc3Cl)c(C)nc12 | n | n | 71 | n | n | n
O=c1c2ccccc2nnn1Cc1nnc(-c2ccccc2Br)o1 | 82 | n | n | n | n | n
O=C(c1ccco1)N1CCN(C(c2cccs2)c2sc3ncnn3c2O)CC1 (stereo not given) | 52.0 | n | n | n | n | n
CCS(=O)(=O)c1nc2ccccc2n1Cc1ccccc1Cl | 91 | n | 62 | n | n | n
CN(C)CCNC(=O)C12CC3(C)CC(C)(CC(C)(C3)C1)C2 | n | n | n | n | n | n
COc1cccc(C2=NOC(C(=O)Nc3cc(C)nn3-c3ccccc3)C2)c1OC (stereo not given) | n | n | n | n | n | n
C=C(C)CSc1nc(N)c2c(C)c(C)sc2n1 | 56 | n | n | n | n | n
CC(=O)NCc1cc(-c2nn(C)c(=O)c3ccccc23)ccc1C | n | n | n | n | n | n
O=C(OCC(F)(F)C(F)F)c1ccccc1C(=O)Oc1ccc(F)cc1F | 90.5 | n | 75.9 | n | n | n
CCSc1nnc(NC(=O)CSc2nc3c(c(=O)n2C)SC(C)C3)s1 (stereo not given) | n | n | 62 | n | n | n
CC(c1ccccc1)n1cc(C(=O)NCc2ccncc2)nn1 (stereo not given) | n | n | 80.7 | n | n | n
CCOc1ccc(NCc2ccccc2OCc2cccc(F)c2)cc1 | x | n | x | x | x | n
COc1ccc(S(=O)(=O)N2CCCC2C(=O)Nc2ccc(O)cc2)cc1 (stereo not given) | n | n | n | n | n | n
O=C(c1cc2ccccc2oc1=O)N1CCN(C(=O)C2CCCO2)CC1 (stereo not given) | n | n | n | n | n | n
Cc1ccc(C)c2[nH]c(=O)c(CCNC(=O)c3ccc(S(=O)(=O)N(C)C)cc3)cc12 | n | n | 58.6 | n | n | n
CCOC(=O)N1CCC(n2c(=S)[nH]c3cc(OC)c(OC)cc3c2=O)CC1 | n | n | n | n | n | n
SMILES | CYP2C19 inhib | Mac1 fbg enh | CYP2C9 inh | CYP2C9 activ | CYP2C19 act | Mac1 fbg inh
CCn1c(SCC(=O)Nc2cccc(C)c2)nc2c(c1=O)SC(C)C2 (stereo not given) | n | n | 75 | n | n | n
CC(=O)C1=C(C)NC(C)=C(C(C)=O)C1c1ccc(-c2ccccc2Cl)o1 | 85.9 | n | 97.2 | n | n | n
CC(C)(C)NC(=O)CN(Cc1cccs1)C(=O)CCC(=O)Nc1nccs1 | n | x | n | n | n | x
O=C(CCc1ccc(Oc2cc([N+](=O)[O-])cc([N+](=O)[O-])c2)cc1)N1CCCCC1 | 53.7 | n | 82.4 | n | n | n
CCOC(=O)c1sc(=S)n(-c2ccccc2)c1SC | 58.3 | x | n | n | n | x
CCCc1cc(-c2ccc(O)c(OCC)c2)c(C#N)c(N)n1 | 90.2 | n | 82.5 | n | n | n
O=C(COc1ccc(S(=O)(=O)NC2CCCCC2)cc1Cl)Nc1ccc2c(c1)OCO2 | n | n | 87.1 | n | n | n
CC(NC(=O)C1CCCN(C(=O)N(C)C)C1)c1ccccc1 (stereo not given) | n | n | 53 | n | n | n

Assay outcomes deposited in PubChem BioAssay by Sanford-Burnham Center for Chemical Genomics.
